Test results published in PubChem BioAssay (NCI).
About 79,000 compounds went through this panel and 15% of them were active in at least one assay; those are over-represented in the sample as a whole. Activity calls are given as the source filed them. No stated cut-off is given here; in the data, active means growth inhibition above about 70%; inactive means the rest.

Assays:
[1] = NCI Yeast Anticancer Drug Screen. Data for the wt1 strain (AID 149);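 further: 0% = growth of vehicle-treated wt1 cultures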; conditions: S. cerevisiae wt1 strain (SPY 50644) growth inhibition, stronger effect = higher value
In short: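 Using yeast strain wt1, compound-induced growth inhibition was determined against vehicle-treated cultures.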

[2] = NCI Yeast Anticancer Drug Screen. Data for the rad50EPP+ strain (AID 151);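 further: 0% = growth of vehicle-treated control cultures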; conditions: S. cerevisiae rad50 mutant strain, stronger effect = higher value
In short: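 Strain rad50EPP+; compound exposure; % growth inhibition vs vehicle.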

[3] = NCI Yeast Anticancer Drug Screen. Data for the mgt1 strain (AID 153); conditions: S. cerevisiae mgt1 mutant growth inhibition, stronger effect = higher value
In short: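 Read-out: yeast growth inhibition vs vehicle control. Strain mgt1, drawn from a panel altered in DNA damage repair or cell cycle control.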

[4] = NCI Yeast Anticancer Drug Screen. Data for the rad50 strain (AID 155);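 further: 0% = growth of vehicle-only cultures of the same strain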; conditions: S. cerevisiae rad50 strain growth inhibition, stronger effect = higher value
In short: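 Relative growth inhibition (compound vs vehicle) was measured in yeast with a defined repair-gene alteration.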

[5] = NCI Yeast Anticancer Drug Screen. Data for the mec2-1 strain (AID 157); conditions: S. cerevisiae mec2-1 strain, stronger effect = higher value
In short: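 Cells of the genetically defined mec2-1 yeast strain are incubated with test compound. Inhibition of growth is calculated against vehicle-treated controls.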

[6] = NCI Yeast Anticancer Drug Screen. Data for the rad14 strain (AID 159);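 further: 0% = growth of vehicle-treated control cultures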; conditions: S. cerevisiae rad14 strain growth inhibition, stronger effect = higher value
In short: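 Screen for anticancer potential: a yeast strain altered in DNA damage repair is grown with compound, and reduced growth is quantified against vehicle controls.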

[7] = NCI Yeast Anticancer Drug Screen. Data for the sgs1 mgt1 strain (AID 161);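 further: 0% = growth of cultures given vehicle only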; conditions: S. cerevisiae sgs1 mgt1 strain, stronger effect = higher value
In short: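 Mutant yeast exposed to compound; growth scored against vehicle-only wells.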

[8] = NCI Yeast Anticancer Drug Screen. Data for the CLN2oe strain (AID 163);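 further: 0% = growth of vehicle-only control cultures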; conditions: S. cerevisiae CLN2oe strain, stronger effect = higher value
In short: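 Strain altered in cell-cycle control, incubated with compound; growth compared to solvent-treated controls.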

[9] = NCI Yeast Anticancer Drug Screen. Data for the cln2 rad14 strain (AID 165);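 further: 0% = growth equal to vehicle treated cultures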; conditions: S. cerevisiae cln2 rad14 strain, stronger effect = higher value
In short: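 The screen exposed genetically defined yeast (cln2 rad14) to test compounds and scored growth inhibition relative to vehicle-treated controls.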

[10] = NCI Yeast Anticancer Drug Screen. Data for the bub3 strain (AID 167); conditions: S. cerevisiae bub3 mutant strain, stronger effect = higher value
In short: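 Screening used yeast with an engineered genetic alteration affecting cell cycle control. Compound-exposed cultures were compared with vehicle cultures, and reduced growth was taken as inhibition.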

[11] = NCI Yeast Anticancer Drug Screen. Data for the wt2 strain (AID 169);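 further: 0% = growth of vehicle-treated yeast cultures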; conditions: S. cerevisiae wt2 strain growth inhibition, stronger effect = higher value
In short: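 Steps: yeast strain treated with compound; growth recorded; inhibition calculated relative to cultures given vehicle alone.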

[12] = NCI Yeast Anticancer Drug Screen. Data for the mlh1 strain (AID 171);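 further: 0% = growth of vehicle-treated control cultures of the same strain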; conditions: S. cerevisiae mlh1 strain growth inhibition, stronger effect = higher value
In short: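 Yeast screen: mutant strain plus compound, growth scored against vehicle control wells.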

[13] = NCI Yeast Anticancer Drug Screen. Data for the sgs1 strain (AID 173);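 further: 0% = growth of vehicle-only control cultures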; conditions: S. cerevisiae sgs1 mutant, stronger effect = higher value
In short: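 Inhibition of yeast growth served as the measure. The mutant strain was treated with each compound, and growth was normalised to cultures receiving vehicle alone.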

[14] = NCI Yeast Anticancer Drug Screen. Data for the mlh1 rad18 strain (AID 175); conditions: S. cerevisiae mlh1 rad18 strain growth inhibition, stronger effect = higher value
In short: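 Compound-treated yeast growth, normalised to vehicle controls. Strain bears defined DNA repair mutations.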

[15] = NCI Yeast Anticancer Drug Screen. Data for the rad18 strain (AID 177); conditions: S. cerevisiae rad18 mutant growth inhibition, stronger effect = higher value
In short: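 Inhibition values reflect reduced yeast growth compared with vehicle-treated controls, using a strain engineered with a DNA damage repair defect.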

[16] = NCI Yeast Anticancer Drug Screen. Data for the rad52 strain (AID 147);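 further: 0% = growth of vehicle-treated control cultures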; conditions: S. cerevisiae rad52 mutant growth inhibition, stronger effect = higher value
In short: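 Genetically altered yeast (DNA damage repair defect) treated with compound; inhibition calculated relative to vehicle.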

[17] = at 5.0 µM (retest, dose inferred, filed as 0.5)
[18] = at 50.0 µM (retest, dose inferred, filed as 5.0)

Measured: growth inhibition

COc1ccc2cc(CN3CCC(C4CCN(Cc5ccc6cc(OC)ccc6c5)CC4)CC3)ccc2c1
active: [1]; at 100.0 µM 98% | [2]; at 100.0 µM 98% | [3]; at 100.0 µM 97% | [4]; at 50.0 µM 88.8% | [4]; at 100.0 µM 97% | [5]; at 50.0 µM 75.7% | [5]; at 100.0 µM 98% | [6]; at 100.0 µM 97% | [7]; at 50.0 µM 83.2% | [8]; at 100.0 µM 98% | [10]; at 50.0 µM 89% | [10]; at 100.0 µM 98% | [11]; at 100.0 µM 98% | [12]; at 100.0 µM 97% | [13]; at 100.0 µM 98% | [14]; [18] 80% | [15]; at 100.0 µM 98%
inactive: [1]; at 1.2 µM -1% | [1]; at 3.7 µM -16% | [1]; at 11.0 µM 5% | [1]; at 33.0 µM 8% | [2]; at 1.2 µM -17% | [2]; at 3.7 µM -14% | [2]; at 11.0 µM -12% | [2]; at 33.0 µM -2% | [3]; at 1.2 µM -9% | [3]; at 3.7 µM -5% | [3]; at 11.0 µM 0% | [3]; at 33.0 µM 4% | [4]; at 1.2 µM -2% | [4]; at 3.7 µM 5% | [4]; [17] 1% | [4]; at 11.0 µM 9% | [4]; at 33.0 µM 26% | [4]; [18] 38% | [5]; at 1.2 µM -17% | [5]; at 3.7 µM -40% | [5]; [17] -2% | [5]; at 11.0 µM -40% | [5]; at 33.0 µM -31% | [5]; [18] 22% | [6]; at 1.2 µM -19% | [6]; at 3.7 µM -13% | [6]; at 11.0 µM -22% | [6]; at 33.0 µM 9% | [7]; [17] 7% | [7]; [18] 4% | [8]; at 1.2 µM 16% | [8]; at 3.7 µM 29% | [8]; at 11.0 µM 19% | [8]; at 33.0 µM 36% | [9]; [17] 19% | [9]; [18] -48% | [9]; at 50.0 µM 64.3% | [10]; at 1.2 µM -32% | [10]; at 3.7 µM -35% | [10]; [17] 19% | [10]; at 11.0 µM -28% | [10]; at 33.0 µM -20% | [10]; [18] 0% | [11]; at 1.2 µM 0% | [11]; at 3.7 µM 15% | [11]; at 11.0 µM 7% | [11]; at 33.0 µM -3% | [12]; at 1.2 µM -12% | [12]; at 3.7 µM -15% | [12]; at 11.0 µM -17% | [12]; at 33.0 µM -26% | [13]; at 1.2 µM 14% | [13]; at 3.7 µM 8% | [13]; at 11.0 µM 12% | [13]; at 33.0 µM 3% | [14]; [17] -8% | [14]; at 50.0 µM -19.2% | [15]; at 1.2 µM 0% | [15]; at 3.7 µM 0% | [15]; at 11.0 µM 3% | [15]; at 33.0 µM 22%

CC(=O)c1ccc(NCN2C(=O)c3ccccc3C2=O)cc1
inactive: [16]; at 1.2 µM -31% | [16]; at 3.7 µM -8% | [16]; at 11.0 µM 28% | [1]; at 1.2 µM -51% | [1]; at 3.7 µM -41% | [1]; at 11.0 µM -36% | [1]; at 33.0 µM 66% | [2]; at 1.2 µM -17% | [2]; at 3.7 µM -32% | [2]; at 11.0 µM 6% | [4]; at 1.2 µM -20% | [4]; at 3.7 µM -12% | [4]; [17] 42% | [4]; at 11.0 µM 55% | [5]; at 1.2 µM -8% | [5]; at 3.7 µM -30% | [5]; [17] 51% | [5]; at 11.0 µM 16% | [6]; at 1.2 µM -50% | [6]; at 3.7 µM -39% | [6]; at 11.0 µM -19% | [6]; at 33.0 µM 66% | [7]; [17] 7% | [7]; [18] 25% | [8]; at 1.2 µM -19% | [8]; at 3.7 µM -32% | [8]; at 11.0 µM -31% | [8]; at 33.0 µM 53% | [9]; [17] 48% | [9]; [18] 35% | [10]; at 1.2 µM -15% | [10]; at 3.7 µM -2% | [10]; [17] 34% | [10]; at 11.0 µM 22% | [10]; [18] 42% | [11]; at 1.2 µM -49% | [11]; at 3.7 µM -36% | [11]; at 11.0 µM -15% | [11]; at 33.0 µM 64% | [12]; at 1.2 µM -44% | [12]; at 3.7 µM -48% | [12]; at 11.0 µM 6% | [12]; at 33.0 µM 68% | [13]; at 1.2 µM -25% | [13]; at 3.7 µM -28% | [13]; at 11.0 µM -13% | [14]; [17] 36% | [15]; at 1.2 µM -36% | [15]; at 3.7 µM -21% | [15]; at 11.0 µM 47%
active: [16]; at 33.0 µM 84% | [16]; at 100.0 µM 92% | [1]; at 100.0 µM 89% | [2]; at 33.0 µM 70% | [2]; at 100.0 µM 90% | [4]; at 33.0 µM 85% | [4]; [18] 99% | [4]; at 50.0 µM 82.7% | [4]; at 100.0 µM 89% | [5]; at 33.0 µM 81% | [5]; [18] 99% | [5]; at 50.0 µM 84.5% | [5]; at 100.0 µM 91% | [6]; at 100.0 µM 93% | [8]; at 100.0 µM 82% | [10]; at 33.0 µM 79% | [10]; at 100.0 µM 91% | [11]; at 100.0 µM 89% | [12]; at 100.0 µM 83% | [13]; at 33.0 µM 73% | [13]; at 100.0 µM 86% | [14]; [18] 99% | [14]; at 50.0 µM 85.8% | [15]; at 33.0 µM 90% | [15]; at 100.0 µM 92%
